# Screening results as filed in PubChem.
# Peg3 promoter – Peg3 promoter-driven luciferase inhibitors, primary screen, cell-based, HeLa, luciferase luminescence | actives 1.7% (n = 360,000) | AID 588405, 2011 | inhibition, % at 20 µM | HeLa PEG-Prom luciferase reporter, overnight;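 active means inhibition of at least 50% at 20 µM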
# EBV LMP1 NFkB – EBV LMP1-driven NF-kappaB luciferase reporter inhibitors, primary screen, cell-based, luminescence, single point; LMP1-induced NF-kappaB luciferase reporter cells; inhibition, % at 12.5 µM; actives 0.69% (n = 350,000); AID 504558, 2011; in the data active means inhibition above about 41%; inconclusive means no clear call, values can overlap the other calls;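 further: 0% = neutral control wells and 100% = reference inhibitor control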
# CF NFkB block – inhibitors of PAF-induced NF-kB signaling, primary screen, cell-based, GFP fluorescence, uHTS. KKLEB NF-kB-GFP reporter, GFP fluorescence overnight. inhibition, % at 5 µM. actives 0.86% (n = 360,000). AID 588850, 2011;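 active means at least 50% inhibition at 5 µM, scaled per plate between neutral and stimulator controls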;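 further: PAF is a Pseudomonas aeruginosa culture filtrate used as stimulus; plate controls were PAF-stimulated DMSO wells for no effect and unstimulated DMSO wells for full effect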
# KKLEB tox – cytotoxicity in KKLEB CF airway cells, primary screen, cytotoxicity control for CF NF-kB inhibitor project, cell-based, uHTS, fluorescence assay plates; actives 0.36% (n = 360,000); KKLEB CF airway cells viability, ATPlite luminescence, overnight; stronger effect = lower value; cells stimulated with P. aeruginosa culture filtrate; AID 602141, 2011; activity change (cytotoxicity), % at 5 µM;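 active means corrected activity change at or below -50% at 5 µM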
# TRPM1 prom inh – inhibitors of MITF-dependent TRPM1 promoter reporter, primary screen, cell-based, SK-MEL-5, single point, luciferase; SK-MEL-5 TRPM1 promoter luciferase, 24 h; inhibition, % at 12.5 µM; actives 0.83% (n = 330,000);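 active means mean inhibition across replicates of 60% or more, whatever share of single replicates reaches that level; inconclusive means some that reach 60%, reason not given; inactive means mean inhibition across replicates below 60%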
# Shn3 inh set2 – reduction of Shn3 3'UTR firefly luciferase signal, primary screen, Schnurri-3 inhibitor project, cell-based, Clone20 osteoblasts, set 2; inhibition, % at 12.5 µM; Clone20 osteoblast Shn3 3'UTR firefly luciferase, 24 h; actives 0.52% (n = 360,000);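 active means mean inhibition of at least 75% with every replicate also reaching 75%; inconclusive means mean inhibition at least 75% but some replicate below; inactive means mean inhibition below 75%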;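 further: 0% = median of neutral control wells and 100% = pilot-screen positive control compound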
# * hit, by the source's call; u = inconclusive; x = no result given; ! = not confirmed by another sample. An excerpt weighted towards active compounds, which were near 2.9% of everything screened.
SMILES,Peg3 promoter,EBV LMP1 NFkB,CF NFkB block,KKLEB tox,TRPM1 prom inh,Shn3 inh set2
CCSc1ncc(Cl)c(C(=O)Nc2sc3c(c2C(=O)NCc2cccnc2)CCCC3)n1,6.6,-1.2,43.6,-53.5*,-5.4,-6.3
COc1ccc2cc3c(N)nn(C(=O)c4cccc([N+](=O)[O-])c4)c3nc2c1,-10.6,46.1*,46.8,-11.8,7.0,-21.0
COc1ccc(CNCCC(c2ccc(OC(C)C)cc2)C(C)C)cc1OC (centres undefined),35.6,-26.9,9.2,-8.8,50.0,76.1
CN1CCN(CCCNC(=O)c2ccc(/C=C3/Sc4ccccc4N(Cc4cccc(Cl)c4)C3=O)cc2)CC1,83.5*,0.0,13.9,-19.8,7.7,16.3
O=c1[nH]c(C2CCN(S(=O)(=O)c3ccccc3C(F)(F)F)CC2)nc2c1nnn2Cc1ccccc1,51.0*,-5.9,1.8,-2.1,6.7,1.6
CC(C)c1ccc(-c2csc3ncnc(N4CCN(C)CC4)c23)cc1,1.4,49.1*,48.4,-7.7,-3.4,49.0
CCCCCn1c(N)c(-c2nc3ccccc3s2)c2c([N+](=O)[O-])nn(CC)c(=O)c21,35.2,7.3,59.0*,-58.5*,-4.9,16.5
O=C(NCCCn1ccnc1)C(=O)NCC1OCCCN1S(=O)(=O)c1ccccc1 (centres undefined),-10.6,-3.6,-0.4,-0.8,-6.7,90.0*
CCC(CC)C(=O)N(C)c1c(C)nc2c(OCc3ccc(Cl)cc3)cccn12,11.6,x,-19.1,1.0,x,-1.0
COc1ccc(-c2oc3ccc(N4CCOCC4)cc3c2C#CCO)cc1,82.9*,-1.7,-18.5,4.3,45.1,-37.6
Cc1noc2ncnc(Sc3ccc(Cl)cc3)c12,101.7*,5.9,35.9,-12.2,6.5,-16.5
CC(=O)c1ccc(Cc2ccc(C(C)=O)s2)s1,-112.9,-22.1,-3.2,-16.1,x,-3.2
O=C(Nc1nnc([C@H]2C[C@H](O)[C@@H](CO)O2)s1)c1ccc(Oc2ccccc2)cc1,-43.5,x,7.3,13.2,x,8.4
COCCCNC(=O)c1ccc2c3c(onc13)-c1ccccc1C2=O,-134.7,-7.5,9.5,5.6,82.7*,-43.8
CSc1nc2c(cnn2-c2ccc(C)c(C)c2)c(=O)[nH]1,59.0*,6.0,4.6,-4.8,28.7,-7.0
NC(=S)N=Nc1c(O)[nH]c2ccccc12,13.5,-2.2,2.0,4.2,-1.2,-3.5
COC(=O)CCn1c(C)cc(C(=O)COc2ccccc2C(N)=O)c1C,2.6,6.2,0.6,3.7,12.0,58.4
CCCCCCCC(=O)Nc1ccc(C(=O)N/N=C/c2cccc([N+](=O)[O-])c2)cc1,101.3*,-58.4,34.1,-31.2,72.4*,39.2
COc1ccc(CNCCC(c2ccc(OC(C)C)cc2)c2ccccc2OC)cc1OC (centres undefined),87.3*,10.9,16.2,-8.5,66.2*,82.4
COc1ccc(NC(=O)COC(=O)c2ccc(OCc3ccccc3Cl)c(OC)c2)c(OC)c1,-8.3,-6.0,61.0*,-74.9*,-19.0,-20.6
Cc1sc(NC(=O)c2ccco2)nc1-c1ccc2c(c1)CC(C)N2C(=O)C1CC1 (centres undefined),54.8*,42.8*,6.0,6.8,15.8,63.1
COc1cc(C(=O)NCC2CCCO2)cc(Br)c1OCc1ccccc1 (centres undefined),21.5,11.9,10.7,-7.0,-4.5,9.4
COCCNC(=O)C1(C)CCCN(C(=O)c2ccc(-c3ccccc3)cc2)C1 (centres undefined),-12.0,x,6.0,-2.1,x,-0.9
COc1ccccc1CCC(=O)NNC(=O)Cn1nc(C)cc1C,-0.3,-1.5,11.2,-24.7,x,-14.6
CCN(CC)S(=O)(=O)c1ccc(OC(C)C)c(NC(=O)c2c3c(nc4ccccc24)CCN(Cc2ccccc2)C3)c1,54.6*,16.1,20.5,-28.0,16.8,35.6
SMILES,Peg3 promoter,EBV LMP1 NFkB,CF NFkB block,KKLEB tox,TRPM1 prom inh,Shn3 inh set2
CCOC(=O)OC(C)OC(=O)[C@@H]1N2C(=O)[C@@H](NC(=O)[C@H](N)c3ccccc3)[C@H]2SC1(C)C (some centres undefined),7.7,56.5*,1.9,-1.9,-0.4,9.4
NCCOc1ccc(C2CCCCC2)cc1,-69.9,-5.0,-3.9,-0.4,-26.6,-9.5
COc1cc(C(=O)OCC(=O)Nc2cc(C)on2)ccc1OCc1ccccc1Cl,-46.7,-12.0,-2.1,-3.9,-41.8,-78.4
CCOC1=C2[C@@H](CN(S(=O)(=O)c3ccc(C)cc3)[C@H]2c2ccccc2F)[C@H]2C(=O)N(c3ccccc3)C(=O)[C@H]2C1,-1.5,x,25.3,-16.6,x,2.1
COc1ccc(-c2noc(CCC(=O)Nc3cccc(C(=O)NC4CC4)c3)n2)cc1OC,-6.0,2.9,-2.5,4.9,x,-11.8
COc1ccc(C(=O)NCCCN2CCOCC2)cc1OC,5.7,-5.8,-0.9,-8.7,0.4,13.1
c1nc(NCc2ccc3c(c2)OCO3)c2cc(-c3ccc4c(c3)OCCO4)ccc2n1,-12.4,-10.1,10.5,8.2,5.8,-23.3
OCC1(Cc2cccc(C(F)(F)F)c2)CCN(Cc2cc(F)cc(F)c2)CC1,21.1,-19.5,6.4,-1.7,6.1,7.0
O=C(CNC(=O)c1ccc(Br)cc1)OC1CCOC1=O (centres undefined),9.1,-17.0,-35.0,-1.1,x,-11.5
CCOc1cccc2sc(N(CCCN(C)C)C(=O)c3ccc(S(=O)(=O)N4CCc5ccccc5C4)cc3)nc12,39.2,2.6,3.5,-0.3,22.7,-15.4
COC1OC(O)C(NC(=O)C(F)(F)F)CC1O (centres undefined),-1.3,-11.5,-9.1,18.6,-0.6,-12.2
CN(Cc1cnc2nc(N)nc(N)c2n1)c1ccc(C(=O)NC(CCC(=O)O)C(=O)O)c2ccccc12 (centres undefined),24.1,u,-19.5,6.1,42.0,44.4
CCNC(=O)C1(C)CCCN(C(=O)c2ccc(F)c(C)c2)C1 (centres undefined),4.2,x,-15.9,5.5,x,-1.4
O=c1c(Cl)c(Cl)cnn1Cc1nnc(-c2ccc(Cl)cc2)o1,107.3*,-81.5,80.5*,-81.7*,87.2*,65.1
CN(C)c1ccc(C=c2c3cc([N+](=O)[O-])ccc3n3c2cc(-c2ccccc2)[n+]3C)cc1,105.8*,17.7,-30.1,-52.3*,94.9*,86.5*
COc1cccc2c1C(=O)c1c(O)c3c(c(O)c1C2=O)CC(O)(C(C)=O)CC3OC1CC(N(C)C)C(O)C(C)O1 (centres undefined),98.0*,93.4*,77.3*,-42.0,79.2*,94.3*
COc1ccc(CC(N)c2csc(NC(=O)CCc3ccccc3)n2)cc1 (centres undefined),32.6,x,-3.5,-7.3,x,-18.1
COc1cc2c(cc1OC)-c1cc(Nc3ccc4c(c3)OCCO4)nc(=O)n1CC2,-44.4,51.1*,27.1,-11.5,-7.4,21.2
Cc1ccc(Nc2nc(N)nc(CCl)n2)c(C)c1,41.1,33.4,83.1*,-72.5*,-14.5,-109.5
COc1ccccc1Cc1c(-c2ccc(C#N)cc2)nc2c(C)cc(Br)cn12,11.5,x,-5.0,-14.3,x,-10.2
Cc1cccc(NC(=S)N/N=C/c2ccc(Cl)c([N+](=O)[O-])c2)c1,62.5*,15.9,-5.2,-1.9,9.6,8.8
